# ELG1 DNA repair: inhibitors of ELG1-dependent DNA repair in HEK293T cells. HEK293T ELG1-luciferase reporter, luminescence, 16 h; DNA damage induced by 5-fluorouridine. Potency, µM (titrated, usually from 46.1 µM), inactives show at the top dose activity change, negative = inhibition, most hits filed as inhibitors. 2.3% of 330,000 active. AID 504467; further: potency means the concentration at half of the fitted maximal effect; nearly all actives have a fitted effect of over 55% in size
#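 Cells (2,000 per well) received 5-fluorouridine plus test compound or DMSO and were incubated 16 hr at 37 °C, 5% CO2. Luciferase activity was read by luminescence 30 min after ONE-Glo addition; signal suppression marked inhibition of damage-induced ELG1 function.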
# DT40 TDP1 no CPT: qHTS for Inhibitors of human tyrosyl-DNA phosphodiesterase 1 (TDP1): qHTS in cells in absence of CPT. DT40 Tdp1-/- hTDP1 cells, no CPT, ATP luminescence, 48 h. Potency, µM (highest dose often 46.2 µM), inactives show at the top dose activity change, negative = growth inhibition, hits mostly inhibitors. 15% of 420,000 active; further: potency means the concentration at half of the fitted maximal effect; nearly all actives have a fitted effect of over 55% in size
#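 DT40 Tdp1-/-;hTDP1 cells, no CPT (DMSO vehicle only), 400 cells/well; compounds pin-transferred; ≥48 hr, 37 °C; CellTiter-Glo 30 min RT dark, luminescence read.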
# DT40 TDP1 CPT: DT40-hTDP1 cell growth loss with CPT | chicken DT40 Tdp1-/-;hTDP1 cells + 20 nM CPT, ATP luminescence, 48 h | 12% of 420,000 active | Potency, µM (doses to about 46.2 µM), inactives show at the highest dose activity change, negative = growth inhibition, actives largely listed as inhibitors; further: potency means the concentration at half of the fitted maximal effect; nearly all actives have a fitted effect of over 55% in size
#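 Cell growth measured by CellTiter-Glo luminescence after a minimum 48 h, 37 C compound exposure with 20 nM CPT in Tdp1-knockout DT40 cells stably expressing hTDP1, seeded 400/well; qHTS titration format.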
# Giardia kill: Giardia lamblia killing; Giardia lamblia trophozoite viability; activity change, % at 7.66 µM, hits read low; 0.15% of 340,000 active; AID 540267; in the data active means activity change below about -80%; inconclusive means between about -30% and that limit;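 further: parasites exposed to compound for two days anaerobically before the ATP read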
#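 Luminescence from cellular ATP indicates surviving trophozoites (100 cells/well) following 48 hrs anaerobic compound treatment at 37 deg C; signal develops 15-30 min at room temperature.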
# IL1B secr inh: blocks inflammasome-driven IL-1 beta release | THP-1 LPS/ATP IL-1B secretion, AlphaLISA, 16 h; stronger effect = lower value | activity change, % at 57.5 µM | 4.7% of 360,000 active | AID 743279; in the data active means activity change below about -50%; inconclusive means mostly about -30% to -49%
#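 Secreted IL-1B measured by AlphaLISA bead assay after 16 h compound exposure of THP-1 cells; compounds (final up to 57.5 uM) added 1 h before LPS (250 ng/mL) and ATP (1.25 mM) stimulation; lower signal means less secretion.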
# TDP1 inh: blocks human tyrosyl-DNA phosphodiesterase 1; recombinant TDP1, AlphaScreen DNA substrate cleavage; Potency, µM (series often up to 130 µM), for the others: at the highest dose activity change, negative = inhibition, most hits filed as inhibitors; Q9NUW8; 0.28% of 350,000 active; AID 485290; further: potency means the concentration at half of the fitted maximal effect; nearly all actives have a fitted effect of over 40% in size
# Target sequence (Q9NUW8 whole entry, looked up): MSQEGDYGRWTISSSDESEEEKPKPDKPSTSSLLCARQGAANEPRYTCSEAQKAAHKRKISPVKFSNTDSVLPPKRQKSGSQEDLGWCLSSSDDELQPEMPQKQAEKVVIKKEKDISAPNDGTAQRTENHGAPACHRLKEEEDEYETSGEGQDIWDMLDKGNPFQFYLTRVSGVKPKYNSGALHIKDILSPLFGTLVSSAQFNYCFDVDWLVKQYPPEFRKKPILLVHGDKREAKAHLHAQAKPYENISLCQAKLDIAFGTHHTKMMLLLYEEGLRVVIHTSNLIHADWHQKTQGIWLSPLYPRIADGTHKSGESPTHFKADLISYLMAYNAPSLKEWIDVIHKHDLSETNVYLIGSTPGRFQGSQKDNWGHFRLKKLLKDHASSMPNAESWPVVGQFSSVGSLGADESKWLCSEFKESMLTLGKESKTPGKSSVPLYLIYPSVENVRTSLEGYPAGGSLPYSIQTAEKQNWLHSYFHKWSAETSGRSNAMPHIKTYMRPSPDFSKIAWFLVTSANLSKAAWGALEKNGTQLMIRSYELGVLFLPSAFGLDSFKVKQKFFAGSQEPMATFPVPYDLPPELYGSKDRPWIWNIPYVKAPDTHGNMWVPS
#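 Recombinant E. coli-expressed Tdp1 (1 nM) preincubated with compound 15 min at RT, then 5'-biotin/3'-phosphotyrosine-FITC DNA substrate (15 nM) added for 5 min. AlphaScreen beads (10 ug/ml) added, 10 min RT; tyrosine-FITC cleavage read as signal loss.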
# * marks the source's active call; other numbers are inactive results; i = inactive; ? = inconclusive; · = no result shown; [ ] = another dose, or the depositor's remark. Hits are enriched below; roughly 19% of the tested compounds scored in any of these assays. Unless noted, the call rests on the fitted dose curve; in most records, active means well fitted curve in the direction sought with a large enough effect; inconclusive means small, poorly fitted or top-dose-only effect, or another doubt; inactive means no such curve, though single readings can be large; an effect the other way counts as inactive or inconclusive. On the % scale 0 is the no-effect control and ±100 the full control effect.
SMILES,ELG1 DNA repair,DT40 TDP1 no CPT,DT40 TDP1 CPT,Giardia kill,IL1B secr inh,TDP1 inh
COc1ccc(CCCc2nnc(SCC(=O)Nc3ccc(C)cc3C)o2)cc1,·,?,-29.0%,·,·,·
NS(=O)(=O)c1ccc(NC(=O)COC(=O)C2(c3ccccc3F)CCCC2)cc1,-20.7%,?,?,-10.2,-62.5*,2.7%
COCCN(CC(=O)Nc1cccc(C)c1C)C(=O)c1ccc2ccccc2n1,?,?,?,-11.2,5.9,0.1%[56.1 µM]
CC1C[N+](=C2C=C(N3CCOCC3)CC(C)(C)C2)CC(C)O1 (centres undefined),5.6%,-2.8%,29.1%,?,-7.1,-1.2%
COc1ccc(C(=O)COC(=O)CCS(=O)(=O)c2ccc(C)cc2)c(OC)c1,-0.8%,5.2%,0.6%,-4.3,13.8,5.4%
O=c1[nH]c(S)nc2sc3c(c12)CCCC3,6.1%,7.3%,-11.1%,-0.5,-2.3,1.8%
NC(=O)COc1ccccc1C(=O)Nc1ccccc1,·,1.7%,1.8%,·,·,·
O=C(NCSc1ccnc(SCNC(=O)c2ccc(F)cc2)n1)c1ccc(F)cc1,14.5%,4.2%,6.3%,-14.7,-4.5,2.6%
O=C(Cc1cccs1)Nc1cc(S(=O)(=O)N2CCCCC2)ccc1Cl,-0.1%,-18.1%,-17.6%,10.1,-4.9,-3.4%
COc1cc(C#Cc2c(-c3cncn3C)n(C)c3ccc(-c4ccc(OC)c(OC)c4)cc23)cc(OC)c1,7.3µM*,?,?,0.3,-11.9,1.4%
Cc1ccc(Cn2cc(S(=O)(=O)c3ccc(Cl)cc3)c(=O)c3cc(F)ccc32)cc1,-0.7%,7.31µM*,-27.8%,13.0,-10.2,-3.2%
O=C(Nc1ccccc1N1CCCC1)C1CC(=O)N(Cc2ccccc2)C1 (centres undefined),2.0%,-9.1%,-2.8%,-5.0,-16.2,5.2%
O=C(NC12CC3CC(CC(C3)C1)C2)C1CC(=O)N(c2ccc(Br)cc2)C1 (centres undefined),?,23.1µM*,13µM*,2.3,4.9,1.4%
O=C(Nc1cccc(NC(=O)c2cccs2)c1)c1ccc2c(c1)OCO2,?,11.6µM*,?,17.7,-77.4*,2.5%
COc1cccc(-c2csc(N3CCN(C(=S)Nc4ccccc4)CC3)n2)c1,-7.4%,?,?,-2.7,-8.7,6.2%
COc1cccc(-c2csc(N3CCN(C(=O)NC45CC6CC(CC(C6)C4)C5)CC3)n2)c1,23.1µM*,13µM*,?,-17.4,-9.7,8.7%
O=C(COC(=O)C1(c2ccccc2F)CCCC1)NCc1cccs1,?,23.1µM*,?,7.7,?,0.0%
C/C(=N\NS(=O)(=O)c1ccc(Br)cc1)c1ccncc1,0.6%,?,11.6µM*,-6.8,-77.6*,8.0%
O=C(C[n+]1cc(-c2ccccc2)n2c1CCC2)c1cccs1,?,3.8%,1.7%,-9.8,18.4,-1.2%
COc1ccc(C(=O)c2sc(Nc3ccccc3)nc2C)cc1,-4.7%,?,?,6.7,-70.1*,·
C#CCOCCOCCOCCNc1nc(N2CCN(C(=O)CCCCCCCCCCNC(=O)[C@@H](CCSC)n3cc(CCO)nn3)CC2)nc(N2CCN(C(=O)CCCCCCCCCCNC(=O)[C@H](CCSC)n3cc(CCO)nn3)CC2)n1,-4.1%,?,6.51µM*,-0.1,?,-3.1%
N#C/C(=C/c1ccc(Sc2nc3ccccc3[nH]2)o1)c1cccc(Br)c1,?,?,?,11.8,?,9.6%
COc1cccc(-c2csc(N3CCN(C(=O)Nc4ccccc4Cl)CC3)n2)c1,-6.8%,?,?,-18.1,-26.3,3.7%
COc1cccc(C2=NOC(C(=O)NCc3ccccc3)C2)c1 (centres undefined),14.6%,4.61µM*,5.17µM*,3.2,0.0,-1.0%
O=C(COc1ccccc1F)Nc1ccc2nc(SCc3ccccc3)sc2c1,·,-19.6%,-26.4%,·,·,-5.7%
CCCCc1c(O)nc2ccccn2c1=O,7.7%,1.2%,-7.7%,-3.6,23.4,2.7%

# Assay outcomes: PubChem, National Center for Advancing Translational Sciences (NCATS)
